Sampled rows, rich in hits. Any-hit rate of the full collection: about 2.4%.
ANO1 block – mouse TMEM16A channel inhibition, primary screen. Q8BHY3. HEK293 TMEM16A/YFP iodide influx fluorescence, ionomycin. normalized B-score (activity score, 25-100; higher = stronger inhibition) at 10 µM. 1.2% of 310,000 active;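 active = ratio plate-corrected score three or more library SD toward inhibition, starting fluorescence score within five deviations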;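 also: score derived from kinetic fluorescence span divided by baseline fluorescence per well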
Target sequence (Q8BHY3 whole entry, looked up): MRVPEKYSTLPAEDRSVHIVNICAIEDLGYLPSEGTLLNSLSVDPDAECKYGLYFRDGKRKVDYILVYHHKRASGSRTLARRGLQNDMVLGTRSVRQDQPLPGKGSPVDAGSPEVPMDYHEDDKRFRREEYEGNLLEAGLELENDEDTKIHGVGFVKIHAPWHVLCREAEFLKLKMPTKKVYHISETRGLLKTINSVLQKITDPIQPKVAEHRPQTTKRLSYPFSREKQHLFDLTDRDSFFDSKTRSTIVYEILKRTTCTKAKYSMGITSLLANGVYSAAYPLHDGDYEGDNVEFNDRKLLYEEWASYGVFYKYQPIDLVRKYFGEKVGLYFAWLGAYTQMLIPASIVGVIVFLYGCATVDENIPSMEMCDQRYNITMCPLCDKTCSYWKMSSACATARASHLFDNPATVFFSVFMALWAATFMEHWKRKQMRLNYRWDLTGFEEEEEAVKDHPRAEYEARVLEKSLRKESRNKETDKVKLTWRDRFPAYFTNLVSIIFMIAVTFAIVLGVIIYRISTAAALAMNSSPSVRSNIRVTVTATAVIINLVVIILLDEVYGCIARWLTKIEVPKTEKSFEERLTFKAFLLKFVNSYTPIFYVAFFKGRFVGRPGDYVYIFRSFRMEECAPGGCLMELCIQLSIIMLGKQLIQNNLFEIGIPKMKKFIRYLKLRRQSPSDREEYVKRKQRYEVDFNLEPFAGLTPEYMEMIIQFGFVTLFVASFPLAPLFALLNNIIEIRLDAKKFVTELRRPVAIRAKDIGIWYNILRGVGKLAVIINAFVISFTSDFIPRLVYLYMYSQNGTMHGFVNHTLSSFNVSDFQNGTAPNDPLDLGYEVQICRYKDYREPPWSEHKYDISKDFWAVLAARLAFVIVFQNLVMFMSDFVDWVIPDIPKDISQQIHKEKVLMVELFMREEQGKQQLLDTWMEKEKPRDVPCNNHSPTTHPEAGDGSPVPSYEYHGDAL
CHT block – inhibitors of human choline transporter CHT. Q9GZV3. CHT-expressing cells, membrane potential dye, choline response; stronger effect = lower value. 0.86% of 310,000 active. B-score at 10 µM;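 active = B-score over 3 SD under the library average, and starting fluorescence ratio not unusually high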;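 also: choline stimulus applied at its EC90 after an EC20 pre-addition; B-score computed on integrated fluorescence ratio after choline addition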
TMEM16A act – activates or potentiates the mouse TMEM16A chloride channel | HEK293 TMEM16A/YFP-H148Q/I152L, iodide quench fluorescence; stronger effect = lower value | 0.3% of 340,000 active | Q8BHY3 | B-score at 10 µM;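 active = fluorescence-ratio B-score plate-corrected deviation score at least 3 library SD below zero, with starting fluorescence score within 5 deviations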;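 also: channel opened by trigger with iodide after compound preincubation; score built on the fluorescence ratio of max minus min over baseline; more negative score means more quench and so TMEM16A activation or potentiation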
CHT allo act – human CHT allosteric activation; CHT-expressing cells, membrane potential dye, choline EC20; stronger effect = higher value; LV-AA mutant CHT in HEK293 cells; Q9GZV3; 0.49% of 310,000 active; B-score at 10 µM;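 active = initial fluorescence not abnormally high and integrated response B-score, plate-corrected, over 3 SD above library mean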
CHT block conf – human CHT inhibition, confirmatory screen. CHT activity remaining % of control (stronger effect = lower value), % at 10 µM. 70% of 2,400 active. CHT-expressing cells, choline membrane potential dye; LV-to-AA substituted CHT, HEK293 cells. AID 493221. shares compounds with CHT block;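 active = choline transporter activity left, mean of duplicates at 10 µM, below buffer-only control mean minus 3 SD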;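 also: depolarization triggered by choline at its EC90 following an EC20 pre-addition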
HEK293 CHT ctr – CHT inhibitor counter-screen hit in parental HEK293 cells; shares compounds with CHT block; membrane potential dye, choline response; active = decrease or increase beyond buffer ±3SD; membrane potential ratio readout (active if shifted either direction beyond buffer ±3SD; no single direction) at 10 µM; 4% of 2,400 active; AID 493222;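 also: parental cells lack the transporter so any hit is non-specific; ratio is peak minus trough fluorescence over baseline after EC90 choline challenge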
Numbers stand for hits; . = inactive; / = not tested or not shown.

SMILES	ANO1 block	CHT block	TMEM16A act	CHT allo act	CHT block conf	HEK293 CHT ctr
COc1ccc(C(=O)c2ccc(N(C)C)cc2)c(OC)c1	.	.	.	.	/	/
CC(SCc1ccccc1)C(=O)N/N=C/c1ccc(OCC(=O)NCc2ccco2)cc1 (stereo not given)	.	-8.1	.	.	47%	.
COCCCNC(=S)NNC(=O)c1cc(C2CC2)nc2ccccc12	.	.	.	.	/	/
Cc1ccc2occ(C3N[C@H](C(=O)O)CS3)c(=O)c2c1 (stereo not given in full)	.	.	.	.	/	/
CCN(Cc1ccccc1)S(=O)(=O)c1cc(C(=O)NC2CCCCCC2)ccc1OC	.	-5.1	.	.	50%	.
CCOC(=O)C1=C(CC)OC(N)=C(C#N)C1c1ccc(NC(C)=O)cc1 (stereo not given)	.	.	.	.	/	/
CN(C)CCCNc1ncnc2oc(-c3ccccc3)c(-c3ccccc3)c12	.	.	.	.	/	/
Cc1ccc(NC(=O)c2ccc3c(=O)n4c(nc3c2)CCC4)cc1S(=O)(=O)N(C)C	/	/	.	/	/	/
COC(=O)CN(C)C(=O)c1ccc(OC)c(OC2CCN(C(C)C)CC2)c1	.	.	.	.	/	/
COc1cccc(/C=C/C(=O)OCC(=O)N(C)CC(=O)Nc2ccccc2Cl)c1OC	/	/	.	/	/	/
CN1CCCN(c2ncnc3scc(-c4ccc(F)cc4)c23)CC1	.	-10	.	.	24%	.
CCOc1ccc(-c2ccc3nnc(SCC(=O)NCC4CCCO4)n3n2)cc1 (stereo not given)	.	.	.	.	/	/
CCCCCc1n[nH]c2c1CCCC2	.	.	.	.	/	/
COc1ccc([C@H]2/C=C\CN(C(=O)c3ccc(C)cc3)[C@@H](C)C(=O)N2Cc2ccc(F)cc2)cc1	.	.	.	.	/	/
Oc1ccc(Cl)cc1CNC1CCCCC1	/	/	.	/	/	/
Cn1c(=O)[nH]c2nnc(-c3ccc(Cl)c(Cl)c3)nc2c1=O	.	-5	.	.	34%	.
COc1ccc(Cl)cc1NC(=O)CN(C)C(=O)Cn1cnnn1	/	/	.	/	/	/
Cc1sc2ncnc(NCc3ccco3)c2c1C	.	-5.4	.	.	65%	.
COc1ccc2cc(C(C)C(=O)N3CCC(C)CC3)ccc2c1 (stereo not given)	.	.	.	.	/	/
CC(Oc1ccccc1)C(=O)Nc1ccc(NC(=O)c2ccccc2)cc1 (stereo not given)	.	.	.	.	/	/
O=C(NC1CCCC1)c1ccc(COc2ccccc2Br)o1	.	-5.1	.	.	.	.
COc1ccc(CN2CCC(Oc3ccc(C(=O)N4CCCCC4)cc3)CC2)cc1C	.	.	.	.	/	/
COc1ccc(C(=O)N(C)Cc2ccc(C)o2)cc1OC1CCN(C(C)C)CC1	.	-6.3	.	.	30%	.
CCC(Oc1ccccc1)C(=O)Nc1ccc(S(=O)(=O)NCC2CCCO2)cc1 (stereo not given)	.	-8.7	.	.	40%	.
O=C(CNC(=O)c1ccc(Cl)cc1)OCn1nnc2ccccc2c1=O	/	/	.	/	/	/
SMILES	ANO1 block	CHT block	TMEM16A act	CHT allo act	CHT block conf	HEK293 CHT ctr
COC(=O)C(C)Sc1nc2c(c(=O)[nH]c(=O)n2C)n1CCCc1ccccc1 (stereo not given)	.	-9.3	.	.	21%	.
O=C(c1ccncc1)c1ccc(N2CCN(C3CC(=O)N(Cc4cccs4)C3=O)CC2)cc1 (stereo not given)	.	-5.6	.	.	.	.
COc1ccc(Nc2cc(C(=O)N3CCc4ccccc4C3)c3ccccc3n2)c(OC)c1	.	.	.	.	/	/
Cc1ccccc1NC(=O)N1CCc2ccccc2C1	.	-5.6	.	.	.	.
CCCCNC(=S)Nc1ccc(F)cc1	.	.	.	.	/	/
CC(Oc1ccc(Cl)cc1)C(=O)NNC(=S)NC(=O)c1ccco1 (stereo not given)	.	-6.5	.	.	58%	.
COc1ccc(C(=O)NC2CCc3ccccc32)cc1OC1CCN(C(C)C)CC1 (stereo not given)	.	-8.95	.	.	16.3%	.
O=C(Nc1sc2c(c1C(=O)O)CCCC2)c1ccc(Cl)cc1	.	-6.3	.	.	53%	.
COc1ccc(S(=O)(=O)N2CCCCC2)cc1NC(=O)c1cnc(C)cn1	/	/	.	/	/	/
Cc1no[n+]([O-])c1COc1cccc(/C=C2\N=C(c3ccccc3)OC2=O)c1	.	.	.	.	/	/
CC(=O)n1cc(C(C[N+](=O)[O-])SCCN)c2ccccc21 (stereo not given)	.	.	.	.	/	/
CCN(CC)CCCNC(=O)Cn1nc([N+](=O)[O-])c(Cl)c1C	.	.	.	.	/	/
Cc1ccc2c(cnn2C(=O)CCC(=O)NCc2ccccc2Cl)c1	.	.	.	.	/	/
CCOc1cccc(C2CC(=O)Nc3cc(OC)c(OC)cc32)c1 (stereo not given)	.	-6.7	.	.	.	.
Cc1ccc(Sc2cc(NCCCO)c([N+](=O)[O-])c3nonc23)cc1	.	.	.	.	/	/
CCc1cc2c(SCC(=O)NC3CC3)ncnc2s1	/	/	.	/	/	/
CCNc1nc(NCC)nc(C(=O)OCCO)n1	.	.	.	.	/	/
CNc1nc(SC)nc2ccsc12	.	-14	.	.	4.2%	.
CCOc1ccc(Br)cc1S(=O)(=O)N1CCCC1	.	-5.1	.	.	67%	.
COc1ccc(C(=O)N2CCCCCC2)cc1OC1CCN(C(C)C)CC1	.	-5	.	.	45%	.
CC(C)CC(=O)Nc1ccccc1N1CCN(C(=O)c2ccccc2)CC1	.	-5.1	.	.	.	.
C/C(=N\NC1=NCCN1)c1ccc(Cl)cc1	.	-6.7	.	.	52%	.
O=C(CCc1nc(-c2ccccc2)c(-c2ccccc2)o1)OCc1ccc(Br)cc1	.	.	.	.	/	/
COc1cc(C2c3c(c(C)c(C)oc3=O)Oc3c(C)c(C)oc(=O)c32)ccc1OS(=O)(=O)c1ccc(C)cc1	/	/	.	/	/	/
CCOc1cc(N2CCOCC2)c(OCC)cc1NC(=O)Cc1ccccc1	.	-8.6	.	.	57%	.
SMILES	ANO1 block	CHT block	TMEM16A act	CHT allo act	CHT block conf	HEK293 CHT ctr
CC1=C(C(=O)Nc2cccc(C(=O)NC3CCCC(C)C3C)c2)SCCO1 (stereo not given)	.	-5.6	.	.	57%	.
C/C(=N\NS(=O)(=O)c1ccc(Cl)c([N+](=O)[O-])c1)c1cc2ccccc2o1	.	-7.5	.	.	71%	.
NC(=O)/C(=C/c1ccco1)C(N)=S	.	.	.	.	/	/
Cc1ccc(N2CC(C(=O)Nc3ncc([N+](=O)[O-])s3)CC2=O)cc1 (stereo not given)	.	-5	.	.	50%	.
Cc1csc(C(C)NC(=O)c2ccc(OC3CCN(CCc4ccccc4)CC3)cc2)n1 (stereo not given)	.	-6.4	.	.	30%	2.6
CC(=O)Oc1cc2c3c(c1)/C(=C1/SC(=S)NC1=O)C(=O)N3C(C)(C)C=C2C	100	-6.8	.	.	37%	.
